# Laboratory results taken from ChEMBL document CHEMBL4513216, “Probing the Open Global Health Chemical Diversity Library for Multistage-Active Starting Points for Next-Generation Antimalarials” (ACS Infect Dis, 2020).
# About 2,700 (4%) of roughly 68,000 compounds showed an effect of 50% or more. The sample holds strong results, similar compounds and a random draw of the others, so the mix is not that of the screen.
# System: Plasmodium berghei
# Test: Screen against P. berghei liver stage (PbLuc), transformed with Luciferase, at 2uM
# Assay type: functional, HepG2
# Details: tested at 2 uM
row,Structure (SMILES),INHIBITION
1,Cc1cc(C2CCCN2C(=O)Cn2c(C)cc(=O)c3ccccc32)on1 (stereo not drawn),64.83%
2,COc1ccc(S(=O)(=O)NCCCc2ccc(N(C)C)cc2)cc1F,25.53%
3,N#Cc1cccnc1N1CCCN(C(=O)CCc2nccs2)CC1,-71.75%
4,c1cncc(OCc2n[nH]c3c2CN(Cc2cccs2)C3)c1,14.94%
5,CC(C)N1[C@@H](C(=O)NCC2CC2)C[C@@H]2CN(Cc3ccco3)C[C@@H]21,28.2%
6,Cc1ccc(CN2CCC3(CC2)CC(c2cccnc2)CO3)s1 (stereo not drawn),23.79%
7,CCC(CNC(=O)NCc1cc[nH]n1)N1CCCC1 (stereo not drawn),76.6%
8,Cn1cnc2c1C(COCC1CCOCC1)CN(C(=O)c1ccco1)C2 (stereo not drawn),-39.19%
9,NC(=O)C1CCN(CCCNC(=O)Nc2nccs2)CC1,28.14%
10,Cc1nccn1CCN1C(=O)CC2(CCCC2)CC1=O,-50.2%
11,CN(CCCNC(=O)c1ccccc1F)CC(F)(F)F,66.74%
12,Cc1cccc(CN2CCc3onc(CN(C)C)c3C2)n1,26.77%
13,CCC(CNC(=O)CCn1cncn1)N1CCc2ccccc2C1 (stereo not drawn),60%
14,COc1ccccc1CNC(=O)CN(C)C(C)c1nccs1 (stereo not drawn),38.91%
15,CCN(Cc1c(F)cccc1Cl)c1cc(C2CCNCC2)nc(C)n1,23.76%
16,CN(C)C(=O)c1nc2c(s1)CCCN2Cc1ccccc1,-4.2%
17,CCN1CCN(C(=O)c2scnc2C)CC1,-25.82%
18,Cc1cc(C(F)(F)F)nn1CCCNC(=O)C1CCC1,31.12%
19,CC(C)(C)c1nnc(CN2CCOC(Cn3cncn3)C2)o1 (stereo not drawn),62.13%
20,CCn1nc2c(cc1=O)CN(Cc1cc(C)on1)CC2,73.01%
21,O=C(Cc1nc(-c2ccncc2)n[nH]1)NCCCN1CCOCC1,15.46%
22,CS(=O)(=O)N1CC2(CCCN(CC3CC3)C2)Cc2ccccc21 (stereo not drawn),34.09%
23,CN(C)c1ccc(NC(=O)NCc2ccccn2)cn1,17.39%
24,CC(NC(=O)CSCC(N)=O)c1ccccc1Oc1ccccc1 (stereo not drawn),51.7%
25,Cc1nnc(N2CCCC3(CN(Cc4cnn(C)c4)CCO3)C2)o1 (stereo not drawn),16.39%
26,CCOC(=O)c1cnn(C2CCN(C(=O)CC(C)(C)C)CC2)c1N,-40.25%
27,Cn1ccnc1CN1CCC2(CC(=O)N(c3ccccn3)C2)C1 (stereo not drawn),44.46%

row,Structure (SMILES),INHIBITION
1,CC(C)c1nccn1C(C)C(=O)NC1CCN(S(C)(=O)=O)CC1 (stereo not drawn),8.13%
2,CN(CC(=O)NC(Cc1ccsc1)c1cccnc1)Cc1cccnc1 (stereo not drawn),-37.25%
3,CN(C)C(=O)[C@H]1CCS(=O)(=O)[C@@H]2CN(c3ncc(F)cn3)C[C@H]12,32.26%
4,CC(O)CN1CCN(Cc2coc(-c3ccccc3Cl)n2)CC1 (stereo not drawn),-7.16%
5,CC(C)[C@H]1CN(c2cnccn2)C[C@@H]1NC(=O)C1(C#N)CCOCC1,2.3%
6,Cc1cc(C)c(CNC(=O)C2COc3ccccc3C2)c(=O)[nH]1 (stereo not drawn),-68.78%
7,Cn1cnc2c1CCN(Cc1cccc(C(N)=O)c1)C2,74.87%
8,Cc1nccn1CC1CCN(C(=O)c2ccccc2)CC1,-78.75%
9,NS(=O)(=O)CCN1CCOC(c2ccsc2)C1 (stereo not drawn),-10.36%
10,CC(NC(=O)c1cc(=O)n(C)c(=O)n1C)c1ccccc1-n1cccn1 (stereo not drawn),50.97%
11,CC(C)c1n[nH]c(C(=O)Nc2ccncc2)c1Br,29.37%
12,O=C(CCNCc1cccc2c1OCCCO2)NC1CCCC1,-42.54%
13,CCOCCN1CCO[C@H]2[C@H](OCc3ccccn3)CC[C@@H]21,55.07%
14,CCOc1ncccc1Cn1cc(-c2nccn2C)nn1,-3.38%
15,Cc1noc2nc(C3CC3)c(Cl)c(C(=O)O)c12,-7.81%
16,Cc1ccc(-c2noc(C(O)CC(C)C)n2)nn1 (stereo not drawn),-12.08%
17,CS(=O)(=O)c1ccccc1N[C@@H]1c2ccccc2C[C@@H]1O,54.29%
18,CC(=O)c1c(C)nn(S(=O)(=O)c2ccc(C)cc2)c1C,39.45%
19,NC1CC(C(F)(F)F)=NC=C1c1ccc(Cl)cc1 (stereo not drawn),-19.36%
20,CN1[C@@H](C(=O)NCC2CC2)C[C@H]2CN(Cc3cccc(C#N)c3)C[C@H]21,36.99%
21,Cc1nc(CNC(=O)NCCC2=CCCC2)oc1C,67.51%
22,Cc1cccc(C2(CNC(C)c3nnc(C)o3)CCCC2)c1 (stereo not drawn),38.96%
23,Cc1ccc(C(O)CNC(=O)NCc2c(C)cc(C)[nH]c2=O)cc1 (stereo not drawn),-11.2%
24,Cc1csc(N2CCN(C(=O)Cc3cccs3)CC2)n1,6.07%
25,COc1cc(N2CCN(Cc3ccsc3)C(CCO)C2)nc(N)n1 (stereo not drawn),39.92%
26,CCc1[nH]ncc1C(=O)N1CCCC(n2nc(C)cc2C)C1 (stereo not drawn),12.75%
